Data from PubChem BioAssay AID1851 (National Center for Advancing Translational Sciences (NCATS), 2009).
The campaign covered roughly 16,000 compounds. About 5,100 (32%) were called active. Inconclusive results (about 25%) are left out. Calls come from the whole dose curve; as a rule, active = well fitted curve in the direction sought with a large enough effect; inconclusive = small, poorly fitted or top-dose-only effect, or effect the other way; inactive = no such curve, though single readings can be large or run the other way. Some of the results follow.

biological target: Cytochrome P450 3A4 (Homo sapiens) (UniProt P08684); assay: Cytochrome panel assay with activity outcomes; conditions: recombinant CYP, pro-luciferin dealkylation, luminescence, p450-cyp3a4; series mostly up to 57.1 µM; activity, negative = inhibition: at the top concentration
% is set by controls: 0 for no effect and ±100 for the full control effect.

Chain of Cytochrome P450 3A4 (Homo sapiens) (P08684 whole entry, looked up): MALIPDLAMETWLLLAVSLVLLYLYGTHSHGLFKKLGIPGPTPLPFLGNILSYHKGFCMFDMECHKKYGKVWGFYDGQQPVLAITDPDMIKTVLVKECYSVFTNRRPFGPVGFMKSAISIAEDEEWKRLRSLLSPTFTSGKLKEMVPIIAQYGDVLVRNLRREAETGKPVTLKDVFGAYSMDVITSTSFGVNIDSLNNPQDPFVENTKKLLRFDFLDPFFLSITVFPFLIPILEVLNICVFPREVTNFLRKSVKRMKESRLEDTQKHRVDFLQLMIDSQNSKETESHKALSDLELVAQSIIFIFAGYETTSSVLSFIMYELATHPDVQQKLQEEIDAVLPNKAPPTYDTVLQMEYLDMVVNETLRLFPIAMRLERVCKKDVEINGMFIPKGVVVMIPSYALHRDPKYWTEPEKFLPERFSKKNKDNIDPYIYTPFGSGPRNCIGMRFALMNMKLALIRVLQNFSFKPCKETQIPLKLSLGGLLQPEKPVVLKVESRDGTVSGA

| Compound | AC50 | activity, negative = inhibition |
| --- | --- | --- |
| O=C(c1cc(O)c(O)c([N+](=O)[O-])c1)c1ccccc1F | 20 µM (active) |  |
| CN(c1ccc(C(=O)NCc2ccccn2)cc1)S(C)(=O)=O |  | 2.98% (inactive) |
| Cc1cc(O)c(C(C)C)cc1C1(c2cc(C(C)C)c(O)cc2C)OC(=O)c2ccccc21 | 1.58 µM (active) |  |
| CCNc1nnc(-c2ccncc2)s1 |  | -14.1% [at 11.4 µM] (inactive) |
| Cc1ccc(S(=O)(=O)NCCn2c(C)cc3ccccc32)cc1 | 5.01 µM (active) |  |
| CCn1c(-c2ccccc2Cl)nn(CC(=O)Nc2cc(Cl)ccc2Cl)c1=S | 5.01 µM (active) |  |
| C1CCN(CC[C@@H]2CCCCN2)CC1 |  | -2.6% [at 11.4 µM] (inactive) |
| NC(N)=NC(=O)Cc1c(Cl)cccc1Cl |  | -26.9% [at 25.6 µM] (inactive) |
| Cc1cc(=Nc2ccc3c(c2)c(N)cc(C)[n+]3C)nc(N)n1C |  | 3.03% [at 11.4 µM] (inactive) |
| COc1ccc(C(Cl)=C(c2ccc(OC)cc2)c2ccc(OC)cc2)cc1 |  | -23.8% [at 25.6 µM] (inactive) |
| S=C(NCc1ccco1)N1CCN(Cc2ccco2)CC1 |  | -5.09% [at 2.29 µM] (inactive) |
| O=C(NCCc1cccs1)C1CC(c2c(Cl)cccc2Cl)=NO1 (configuration not stated) |  | -24.1% [at 2.29 µM] (inactive) |
| CCCCCOC(=O)c1c(N)n(CCOC)c2nc3ccccc3nc12 | 8.91 µM (active) |  |
| Cc1cc(C)nc(Nc2n[nH]c(COc3ccc4ccccc4c3)n2)n1 | 5.01 µM (active) |  |
| CC(C)NC(=O)CC(=O)N/N=C/c1ccc(Br)cc1 |  | -3.05% (inactive) |
| Cc1cc(C)c(C#N)c(SCc2cc3c(cc2Cl)OCO3)n1 | 3.98 µM (active) |  |
| COC(=O)c1ccc(NC(=O)Cn2nc(-c3ccncc3)nc2SCC(=O)Nc2nccs2)cc1 | 2 µM (active) |  |
| N#C[C@@H](N=Nc1ccccc1C(=O)O)C(N)=O |  | -6.32% [at 11.4 µM] (inactive) |
| CCCS(=O)(=O)N1CCCC(C(=O)N2CCOCC2)C1 (configuration not stated) | inactive |  |
| CCOC(=O)NC(=O)CSc1nc2ccc(OCC)cc2[nH]1 | 28.2 µM (active) |  |
| O=C(COc1ccc(-c2ccccc2)cc1)N/N=C/c1ccccc1Br | 14.1 µM (active) |  |
| N=C1[C@@H](O)[C@]2(I)c3ccccc3N3C(=N)[C@H](O)[C@@H]4c5ccccc5N1[C@@H]4[C@@H]32 |  | -8.09% [at 11.4 µM] (inactive) |
| Cc1ccccc1-c1nc(NC2CCNCC2)c2ccccc2n1 | inactive |  |

| Compound | AC50 | activity, negative = inhibition |
| --- | --- | --- |
| C=C1CCO[C@@]2([C@H](O)[C@@](C)(O)CO)NC(=O)[C@]1(O)NC2=O |  | -2.69% [at 11.4 µM] (inactive) |
| Cc1cnc(CNc2ncnc3ccc(-c4ccc5c(c4)OCO5)cc23)cn1 | 2.51 µM (active) |  |
| CCOc1cc(C2CC(=O)c3c(ccc4ccccc34)N2)ccc1O (configuration not stated) | 10 µM (active) |  |
| c1ccc(CN2CC[C@@H](CNc3ncnc4ccccc34)C2)cc1 |  | -19.3% [at 11.4 µM] (inactive) |
| CC(C)n1cc(/C=C2/SC(=O)N(CC(=O)Nc3ccc4c(c3)OCO4)C2=O)c2ccccc21 | 0.316 µM (active) |  |
| C[C@@H](CNC(N)=O)NC(N)=O |  | -2.29% [at 11.4 µM] (inactive) |
| COc1ccc2c(Cc3c4ccccc4cc4ccccc34)cncc2c1O | 1 µM (active) |  |
| C=CCSc1nnc2c(n1)OC(c1c(C)[nH]n(-c3ccccc3)c1=O)Nc1ccccc1-2 (configuration not stated) | 14.1 µM (active) |  |
| CC(=O)NC(Cc1ccc(F)cc1)C(=O)O (configuration not stated) |  | 6.9% (inactive) |
| CC(C)C1NC(=S)N(Cc2ccccc2)C1=O (configuration not stated) | 14.1 µM (active) |  |
| Cc1ccc(C(C(=O)NC2CCCCC2)N(CC2CCCO2)C(=O)CNC(=O)c2cccs2)cc1 (configuration not stated) | 4.47 µM (active) |  |
| Cc1ccc(C2C(C(=O)c3ccco3)=C(O)C(=O)N2c2nnc(C)s2)cc1 (configuration not stated) |  | -17.9% (inactive) |
| COCCCNC(=O)c1c(N)n(/N=C/c2ccccn2)c2nc3ccccc3nc12 | 4.47 µM (active) |  |
| O=C(O)c1cc(S(=O)(=O)NCC2CCCO2)ccc1Cl (configuration not stated) |  | 9.58% (inactive) |
| COc1ccc(O[C@H]2C=C[C@@H](c3ccccc3)O[C@H]2CO/N=C\C[C@@H]2C=C[C@H](OC(C)=O)[C@H](COC(C)=O)O2)cc1 | 3.98 µM (active) |  |
| CSc1nc(Oc2ccc(F)cc2)c2ccccc2n1 |  | 1.87% (inactive) |
| CC(C)NC[C@@H](O)COc1ccccc1-n1cccc1 |  | -14.7% (inactive) |
| O=C(CN(Cc1ccco1)C(=O)c1ccccc1)Nc1ccc(Cl)c(Cl)c1 | 17.8 µM (active) |  |
| COc1cccc(-c2nc(CS(=O)(=O)CC(=O)NCCCOC(C)C)c(C)o2)c1 | 7.94 µM (active) |  |
| O=C(c1ccccc1)N(Cc1ccco1)C1CCS(=O)(=O)C1 (configuration not stated) |  | -11.5% (inactive) |
| COc1ccc(C(=O)N2CCC[C@@]3(CCN(C(=O)Nc4ccccc4)C3)C2)cc1 | 15.8 µM (active) |  |
| CCOC(=O)c1nnn(-c2nc(OC)nc(N3CCCCC3)n2)c1-c1ccccc1 | 15.8 µM (active) |  |
| COc1ccc(/C=N\NC(=O)O)cc1 |  | -13.4% [at 11.4 µM] (inactive) |

| Compound | AC50 | activity, negative = inhibition |
| --- | --- | --- |
| COc1ccccc1C(=O)NCCn1cc(SCC(=O)Nc2nnc(C)s2)c2ccccc21 | 6.31 µM (active) |  |
| Cc1cccc2c1OCC/C2=N\NC(=O)COc1ccccc1 | 15.8 µM (active) |  |
| Cc1ccc(NC(=O)NNC(=O)C2CC(c3cccnc3)=NO2)cc1 (configuration not stated) |  | 12.9% (inactive) |
| Cc1cc(NC(=O)NC(=O)c2ccc(F)cc2F)n[nH]1 |  | -13.2% (inactive) |
| CN(C)CCCn1c2ccccc2c2cnccc21 |  | -22.2% [at 11.4 µM] (inactive) |
| CN(C)c1nc(-c2cccc(NS(C)(=O)=O)c2)nc2ccccc12 | 6.31 µM (active) |  |
| N#CCCn1c(=O)c(-c2ccc(Cl)cc2)nc2cnc(N3CCOCC3)nc21 |  | -6.31% (inactive) |
| Cn1c(=O)c2cc(S(=O)(=O)NCCC(=O)N3CC=C(c4ccccc4)CC3)ccc2n(C)c1=O | 10 µM (active) |  |
| O=C(NCc1ccco1)c1cc(C(=O)C2CCCCC2)c[nH]1 |  | -11.4% (inactive) |
| COc1ccc(COC2OC[C@]3(C)[C@H]4C5=C(CN3C(=O)OC(C)(C)C)[C@H](C)C(CO)C(CO)C5CC[C@@H]24)cc1 (some centres not stated) | 7.94 µM (active) |  |
| CCOC(=O)C1CCCN(C(=O)CSCc2ccccc2)C1 (configuration not stated) | 25.1 µM (active) |  |
| CC[C@H](C)C(=O)O[C@H]1CCC=C2C=C[C@H](C)[C@H](CC[C@@H]3C[C@H](O)CC(=O)O3)[C@H]21 | 12.6 µM (active) |  |
| CC1CCCC(C)N1C(=O)C1CC(c2ccc(F)cc2)=NO1 (configuration not stated) | 11.2 µM (active) |  |
| Cc1ccc2c(c1)nnn2C1CCN(CC(=O)N2c3ccccc3CC2C)CC1 (configuration not stated) | 10 µM (active) |  |
| COc1cccc(C(=O)Nc2ccc(-c3nnc(-c4ccco4)o3)cc2)c1 | 4.47 µM (active) |  |
| COC(=O)CCCC(=O)O |  | -18.6% [at 11.4 µM] (inactive) |
| Cc1nc2cnc(Oc3cccc(Cl)c3)nc2n(C2CC2)c1=O |  | -29.8% (inactive) |
| O=C(O)[C@@H](c1ccccc1)[C@@H](C(=O)O)c1ccccc1 |  | -6.94% [at 11.4 µM] (inactive) |
| Cc1cc2c(c(=O)o1)[C@@H](O)[C@H]1O[C@@H]1C2=O |  | -17.6% [at 11.4 µM] (inactive) |
| Cc1o[nH]c(=O)c1CC[C@H](N)C(=O)O |  | -16.4% (inactive) |
| O=C(Nc1nc2ccc(F)cc2s1)C1CCCO1 (configuration not stated) |  | -18.2% (inactive) |
| CCCCOC(=O)Nc1ccc(C)c(Cl)c1 |  | -24.3% (inactive) |
| CCCCC1=NN2C(=N)CC(=O)N=C2S1 |  | -20.3% (inactive) |

| Compound | AC50 | activity, negative = inhibition |
| --- | --- | --- |
| O=S(=O)(c1cccc(-c2nnc(-c3ccc(Br)cc3)o2)c1)N1CCCCCC1 | 3.55 µM (active) |  |
| NN(CC(=O)O)CC(=O)O |  | -4.66% [at 11.4 µM] (inactive) |
| CCCCOc1ccc(C(=O)N/C(=C\c2cccc([N+](=O)[O-])c2)C(=O)OCCC)cc1 | 1 µM (active) |  |
| COc1cc(OC)nc(NC(C)=O)n1 |  | 28.1% (inactive) |
| Clc1ccc(CN2CCCN(Cc3ccc(Cl)cc3)C2c2cc3ccccc3c3ccccc23)cc1 |  | -6.95% [at 11.4 µM] (inactive) |
| CC(=O)Nc1cccc(C(=O)OC(C(=O)c2ccc(C)c(C)c2)c2ccccc2)c1 (configuration not stated) |  | 8% [at 2.29 µM] (inactive) |
| N[C@@H](Cc1ccnnc1)C(=O)O |  | -3.75% [at 11.4 µM] (inactive) |
| Cn1c(=S)c2[nH]c(SCc3cccnc3)nc2n(C)c1=O | 3.16 µM (active) |  |
| N/C(=N\O)C1COc2ccccc2O1 (configuration not stated) |  | -12.1% (inactive) |
| Cc1cc(-c2cc(C)c(O)c(C(C)(C)C)c2)cc(C(C)(C)C)c1O |  | -12.3% [at 11.4 µM] (inactive) |
| COC(=O)[C@@]1(Cc2ccc(OC)cc2)[C@H]2c3cc(C(=O)N4CCCC4)n(CCc4c[nH]c5cc(F)ccc45)c3C[C@H]2CN1C(=O)c1ccccc1 | 1.26 µM (active) |  |
| CCCCCCCCCCCCCCSCC(=O)O |  | 0.973% (inactive) |
| CNc1cc(NS(=O)(=O)c2ccc(N)cc2)nc(NC)n1 | 0.794 µM (active) |  |
| COc1ccc(CCN=CC2=C(O)CC(C)(C)CC2=O)cc1 | 14.1 µM (active) |  |
| COc1ccc(S(=O)(=O)N2CCC(NC(=O)Nc3ccc(C)cc3)CC2)cc1 | 8.91 µM (active) |  |
| COc1ncc2nc(-c3cccs3)c(=O)n(C)c2n1 | 15.8 µM (active) |  |
| C[N+](C)(C)c1ncnc2c1ncn2[C@@H]1CCCCO1 |  | -9.49% [at 11.4 µM] (inactive) |
| COc1cc(C(=O)Nc2cc(C(F)(F)F)ccc2Cl)cc(OC)c1OC | 15.8 µM (active) |  |
| COc1n[nH]c2nncnc12 |  | 3.1% (inactive) |
| CC(=O)OC[C@@H]1O[C@H](CCON=C(C)C)C=C[C@@H]1OC(C)=O |  | -14.8% [at 11.4 µM] (inactive) |
| Cn1c(/C(C#N)=C(\O)c2ccc(S(=O)(=O)N3CCCCC3)cc2)nc2ccccc21 | 14.1 µM (active) |  |
| CCOc1ccccc1Nc1nc(-c2sc(NC(=O)c3ccccc3)nc2C)cs1 | 7.94 µM (active) |  |
| O=C(N/N=C\c1ccc2c(c1)CCC2)c1ccccc1O |  | -19.2% [at 11.4 µM] (inactive) |
